Screening data from PubChem.
GPR151 activ = human GPR151 activation; PathHunter beta-arrestin GPR151 cells, luminescence; activation, % at 11.2 µM; Q8TDV0; AID 1508602; 650,000 tested, 1% active; in the data active = activation above about 4.9%
TEAD-YAP block = TEAD-YAP interaction inhibition; AID 1259422; HEK-TIYL cells, TEAD-Gal4/YAP UAS-luciferase luminescence; inhibition, % at 9.12 µM; 640,000 tested, 1.4% active; in the data active = inhibition above about 32%
FBW7 activator = human FBW7 E3 ligase activation, primary screen; Q969H0; AlphaScreen FBW7–phospho-cyclin E peptide binding, activator screen; normalized activity (activation), % at 26.1 µM; 650,000 tested, 0.13% active; AID 1259310; in the data active = normalized activity above about 1.9%;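 also: purified mutant Fbw7 with reduced substrate affinity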
Target sequence (Q969H0 whole entry, looked up): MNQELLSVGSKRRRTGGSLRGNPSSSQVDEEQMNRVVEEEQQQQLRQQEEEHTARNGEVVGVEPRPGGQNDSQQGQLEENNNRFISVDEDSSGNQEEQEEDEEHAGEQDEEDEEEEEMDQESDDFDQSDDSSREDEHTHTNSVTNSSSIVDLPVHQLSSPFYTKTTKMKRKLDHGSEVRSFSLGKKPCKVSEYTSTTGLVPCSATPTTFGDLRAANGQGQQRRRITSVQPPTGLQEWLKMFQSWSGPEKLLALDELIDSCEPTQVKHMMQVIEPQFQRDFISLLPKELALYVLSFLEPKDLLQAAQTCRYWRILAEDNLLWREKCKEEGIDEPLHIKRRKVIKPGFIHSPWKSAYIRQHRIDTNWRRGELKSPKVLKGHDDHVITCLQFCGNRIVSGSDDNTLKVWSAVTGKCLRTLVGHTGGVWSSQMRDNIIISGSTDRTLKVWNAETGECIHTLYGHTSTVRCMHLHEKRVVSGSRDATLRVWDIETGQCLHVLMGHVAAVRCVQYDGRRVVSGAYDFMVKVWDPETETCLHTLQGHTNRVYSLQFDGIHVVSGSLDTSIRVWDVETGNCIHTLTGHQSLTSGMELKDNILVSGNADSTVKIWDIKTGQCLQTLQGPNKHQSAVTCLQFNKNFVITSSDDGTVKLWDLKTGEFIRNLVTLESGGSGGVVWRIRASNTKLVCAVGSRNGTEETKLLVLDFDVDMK
MITF inh = blocks human microphthalmia-associated transcription factor; AlphaScreen MITF homodimerization, bead proximity signal; 650,000 tested, 0.91% active; O75030; inhibition, % at 2.6 µM; in the data active = inhibition above about 50%
Of the large screens only hits and unclear results are named; the others gave an inactive call. This is a sample that favours compounds with a hit; in the whole collection about 3.5% have one here.

CCC(=O)NC(c1ccccc1Cl)c1ccc2cccnc2c1O (stereo unspecified)	TEAD-YAP block 89
Cc1cc2c(cc1C)C(c1ccccc1C)CC(=O)N2 (stereo unspecified)	none
COc1ccc(C2C(C#N)=C(N)Oc3c2sc2ccccc32)c(OC)c1 (stereo unspecified)	TEAD-YAP block 64
Cc1nc(NC(=O)c2ccccc2)sc1-c1csc(Nc2cccc(Cl)c2C)n1	none
NC1=NC(=Nc2ccc(N3CCOCC3)cc2)c2ccccc21	TEAD-YAP block 47.8
O=C(NCCC12CC3CC(CC(C3)C1)C2)c1cc([N+](=O)[O-])ccc1Cl	TEAD-YAP block 46
Oc1c(C(c2ccccc2Cl)N2CCCCC2)ccc2cccnc12 (stereo unspecified)	TEAD-YAP block 87.5
Cc1[nH]c(-c2ccc(F)cc2)cc1C(=O)N1CCCC1	none
COc1ccc(C(NC(=O)C2CCN(C(=O)c3ccccc3)CC2)c2ccccn2)cc1 (stereo unspecified)	none
C=CCN1C2=NCCCN2c2ccccc21	none
Cc1cc(OCC(=O)Nc2sc(C)c(C)c2C(N)=O)ccc1Br	none
CCC(C)(C)C1CCc2oc3c(cc(NS(=O)(=O)c4ccc(C)cc4C)c4ccccc43)c2C1 (stereo unspecified)	none
COC(=O)C1=C(C)N(C)C(=O)NC1c1ccc(Cl)c([N+](=O)[O-])c1 (stereo unspecified)	none
Cc1ccccc1OCC(=O)Nc1cccc(NC(=O)COc2ccccc2C)n1	none
Cc1nc(SCC(=O)N(C(C)C)C(C)C)c2c(C)c(C)sc2n1	TEAD-YAP block 51
CC(C)(C)Nc1c(-c2ccccc2OCc2ccccn2)nc2cnccn12	none
Oc1c(C(c2ccncc2)N2CCCCC2)ccc2cccnc12 (stereo unspecified)	MITF inh 72
O=C(CSc1nnc(-c2cccnc2)n1-c1ccc(Br)cc1)c1cccc([N+](=O)[O-])c1	none
CC(=O)Nc1nc(-c2ccc(C)cc2C)cs1	none
COc1ccc(C2C(C#N)=C(N)N(c3ccc(OC)cc3)C3=C2C(=O)CCC3)cc1 (stereo unspecified)	none
O=C1C2C3CCC(O3)C2C(=O)N1c1ccc2nc3ccccc3cc2c1 (stereo unspecified)	TEAD-YAP block 80.4
CCC(C)NC(=O)CSc1nc2ccccc2c(=O)n1CC1CCC(C(=O)NCc2ccco2)CC1 (stereo unspecified)	none
CC1CCCN(S(=O)(=O)c2ccc(NC(=O)/C=C/c3ccco3)cc2)C1 (stereo unspecified)	TEAD-YAP block 41.2
Cc1ccc(/C=C2\SC(=S)N(CCCC(=O)O)C2=O)cc1	TEAD-YAP block 92
COC(=O)c1ccc(OCc2ccnc(Cl)c2)cc1	none
CC(C)CN(CCCNC(=O)C1CC(=O)N(C2CCCC2)C1)CC(C)C (stereo unspecified)	none
COc1cccc(Nc2nncc(=O)[nH]2)c1	none
O=C(NCC1CCCN(C(=O)c2ccoc2)C1)c1ccc(F)cc1 (stereo unspecified)	none
N#C/C(=C/c1ccc(O)cc1)c1ccc(C#N)cc1	TEAD-YAP block 45
CC(=O)NC(c1ccccc1)c1cc(Cl)c2cccnc2c1O (stereo unspecified)	TEAD-YAP block 75.6, MITF inh 62.9
COC(=O)C(SCC(=O)Nc1ccccc1)(c1c(C)[nH]n(-c2ccccc2)c1=O)C(F)(F)F (stereo unspecified)	none
COc1cc(Br)c(/C=C2\C(=O)N(c3ccccc3)N=C2C)cc1OC	none
Cn1cccc1C(CNS(=O)(=O)c1ccc(Cl)cc1)N1CCCCCC1 (stereo unspecified)	none
Cc1ccc(NC(=O)CNCc2cccs2)c(Br)c1	FBW7 activator 3.8
CC(C)(C)c1ccc(-c2nc3ccccc3c(=O)[nH]2)cc1	TEAD-YAP block 83.2
CC(=O)/C=C1\N(C)c2ccccc2C1(C)C	none
Cc1noc(C)c1CN1CCN(C(=O)c2cc(=O)c3ccccc3o2)CC1	none
CCOC(=O)c1nn(-c2ccc3c(c2)OCCO3)cc1O	TEAD-YAP block 43
COc1cc(OC)cc(C(=O)N/N=C(\C)CC(=O)Nc2cccc(C)c2C)c1	TEAD-YAP block 49.9
Cc1ccsc1CN1CCN2C(=O)[C@@H](CC(C)C)NC(=O)[C@H]2C1	none
COc1ccc2cc3c(N)nn(C(=O)c4ccccc4C)c3nc2c1	TEAD-YAP block 45
CCOCCCNC(=O)C1CCCN1C(=O)Nc1cccc(Cl)c1 (stereo unspecified)	none
Cc1nc(CN(C)C(=O)Cn2nnnc2CN2C[C@@H](C)O[C@@H](C)C2)cs1	none
CCOCCC(=O)Nc1ccc2c(c1)OCCO2	TEAD-YAP block 39
COc1ccc(-c2nc3cnccn3c2NCC2CCCO2)cc1OC (stereo unspecified)	none
Clc1ccc(-n2ncc3c(N4CCOCC4)ncnc32)cc1	TEAD-YAP block 79.5
O=C1CC(C(=O)N2CCN(c3ccccc3)CC2)CN1Cc1ccco1 (stereo unspecified)	none
C1=NC2(CCCC2)Cc2c1ccc1ccccc21	TEAD-YAP block 32
Fc1ccc(Nc2nc3nonc3nc2Nc2ccc(F)cc2)cc1	TEAD-YAP block 61.3
CC(C)(C)C(=O)Nc1ccc2nn(-c3ccccc3)nc2c1	TEAD-YAP block 82
Nc1nc(N2CCOCC2)nc2c1ncn2-c1ccsc1	TEAD-YAP block 42
CCCCOc1ccccc1C1CC(=O)Nc2cc(C)c(C)cc21 (stereo unspecified)	none
COc1ccc(/C=C2\Oc3cc(OC(=O)c4cccnc4)ccc3C2=O)cc1	TEAD-YAP block 41
N#C/C(=C\c1ccc(O)c(O)c1)c1nc(-c2ccc3c(c2)OCO3)cs1	MITF inh 58
O=[N+]([O-])c1ccc(Cc2nnc(-c3ccccc3Br)o2)cc1	TEAD-YAP block 32
O=C1CCCN1CCCNc1nc(N2CCOCC2)nc2c1ncn2-c1ccsc1	TEAD-YAP block 57.0
O=C(N/N=C/c1cn[nH]c1-c1ccccc1)c1ccccc1	none
Cc1ccc(/C=C2/SC(=S)N(CCS(=O)(=O)O)C2=O)o1	MITF inh 56.3
COc1ccc(NC(=O)/C(C#N)=C\c2ccccc2O)cc1	TEAD-YAP block 39.7
O=C(CN1CCC(c2ccncc2)CC1)Nc1nccs1	TEAD-YAP block 34.2
Cc1ccc(S(=O)(=O)Oc2ccccc2/C=N/NC(N)=S)cc1	TEAD-YAP block 60.5
CC(C)n1cc(-c2ccc3ccccc3n2)cn1	TEAD-YAP block 82.3
COc1ccc(C2=NN(CCC(=O)NCCc3ccc(Cl)cc3)C(=O)CC2)cc1	none
